Measured values published in PubChem BioAssay (NCATS).
Results filed as inconclusive are left out. Entries that show only a call come without a potency. Activity calls are given as the source filed them. Unless noted, calls come from the whole dose curve; as a rule, active = well fitted curve in the direction sought with a large enough effect; inconclusive = small, poorly fitted or top-dose-only effect, or another doubt; inactive = no such curve, though single readings can be large; an effect the other way counts as inactive or inconclusive.

Legend:
[1] = Primary qHTS for small molecule stabilizers of the endoplasmic reticulum resident proteome: Secreted ER Calcium Modulated Protein (SERCaMP) assay (AID 1508630); note: potency is the fitted concentration of half-maximal effect
Outline: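 The SH-SY5Y reporter protocol was run at 3 concentrations up to 38.3 uM (primary) or 11 concentrations (follow-up): 16 h compound, 100 nM thapsigargin for 4 h, then extracellular luciferase luminescence.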

[2] = molecular target: Calcium and integrin-binding protein 1 (Homo sapiens) (UniProt Q99828); assay: Primary qHTS for Identification of Calcium Integrin Binding Protein 1 (CIB1) Competitor (AID 1508620);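 note: GST tagged CIB1 binding a fluorescein labelled alphaIIb integrin peptide tracer; top concentration of the series differs between compounds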
Calcium and integrin-binding protein 1 (Homo sapiens), sequence (Q99828 whole entry, looked up): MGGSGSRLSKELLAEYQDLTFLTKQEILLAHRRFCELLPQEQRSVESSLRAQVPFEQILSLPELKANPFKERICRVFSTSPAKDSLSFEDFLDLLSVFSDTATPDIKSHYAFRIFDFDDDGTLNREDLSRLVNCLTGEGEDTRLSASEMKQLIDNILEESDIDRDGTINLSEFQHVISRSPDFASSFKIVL
Outline: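 Fluorescence polarization competition: GST-tagged CIB1 (1 uM final) preincubated with compound 15 min at room temperature, then FITC-labelled alphaIIb peptide (100 nM final) added. After 15 min at room temperature, polarization read at Ex 480/Em 540.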

[3] = molecular target: Cytochrome P450 2D6 (Homo sapiens) (UniProt P10635); assay: Cytochrome P450 family 2 subfamily D member 6 (CYP2D6) small molecule antagonists: luciferase biochemical (cell-free) qHTS assay (AID 1645840; active = well fitted curve in the direction sought with a large enough effect in the repeat runs; an effect the other way counts as inactive or inconclusive; note: nearly all actives have a fitted effect of over 55% in size; note: potency is the fitted concentration of half-maximal effect)
Cytochrome P450 2D6 (Homo sapiens), sequence (P10635 whole entry, looked up): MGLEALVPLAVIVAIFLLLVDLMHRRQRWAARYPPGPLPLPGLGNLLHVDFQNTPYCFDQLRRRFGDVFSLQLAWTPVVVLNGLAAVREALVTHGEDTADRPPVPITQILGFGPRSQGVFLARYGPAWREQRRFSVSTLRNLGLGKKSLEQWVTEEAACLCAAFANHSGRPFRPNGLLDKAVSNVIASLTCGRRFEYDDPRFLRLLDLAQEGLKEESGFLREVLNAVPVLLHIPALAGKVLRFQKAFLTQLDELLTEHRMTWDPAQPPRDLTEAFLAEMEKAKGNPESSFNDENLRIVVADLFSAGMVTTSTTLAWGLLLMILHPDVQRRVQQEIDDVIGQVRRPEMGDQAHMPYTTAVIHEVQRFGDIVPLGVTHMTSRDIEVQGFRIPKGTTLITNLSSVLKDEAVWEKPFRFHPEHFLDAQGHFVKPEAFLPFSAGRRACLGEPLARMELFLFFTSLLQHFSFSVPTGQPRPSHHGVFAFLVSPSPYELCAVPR
Outline: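 P450-Glo CYP2D6 system: proluciferin substrate converted by enzyme to luciferin, read by luminescence proportional to activity. Enzyme-substrate mix with compound 10 min at room temperature, then NADPH regeneration 1 h before detection reagent.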

[4] = Counterscreen qHTS for small molecule stabilizers of the endoplasmic reticulum resident proteome: GLuc-NoTag assay (AID 1508627); note: potency is the fitted concentration of half-maximal effect
Outline: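 Counterscreen line: SH-SY5Y-GLuc-NoTag. Seed, 5 h; compound, 19 h; thapsigargin 100 nM, 4 h; 37C/5% CO2. Readout: secreted GLuc luminescence, coelenterazine 0.07x final, no lysis.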

[5] = Confirmatory qHTS for small molecule stabilizers of the endoplasmic reticulum resident proteome: Secreted ER Calcium Modulated Protein (SERCaMP) assay (AID 1508628); note: potency is the fitted concentration of half-maximal effect; nearly all actives have a fitted effect of over 40% in size
Outline: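 Reporter secretion upon ER calcium depletion (100 nM thapsigargin, 4 h, 37C) is measured as medium luminescence with coelenterazine, after 16 h compound pretreatment of SH-SY5Y-GLuc-SERCaMP cells; primary at three concentrations up to 38.3 uM, follow-up at 11 (up to 76.6 uM).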

CC(C)CN(C[C@@H](O)[C@H](Cc1ccccc1)NC(=O)O[C@H]1CO[C@H]2OCC[C@H]21)S(=O)(=O)c1ccc(N)cc1
Potency [1]: inactive

Clc1ccc(C2(c3ccc(-c4cn[nH]c4)cc3)CCNCC2)cc1
Potency [2]: inactive
Potency [1]: inactive
Potency [3]: 3.38 µM (active)

COc1cc([C@H]2Oc3cc([C@H]4Oc5cc(O)cc(O)c5C(=O)[C@H]4O)ccc3O[C@H]2CO)ccc1O
Potency [1]: inactive

NC(=O)c1nnn(Cc2cc(Cl)c(C(=O)c3ccc(Cl)cc3)c(Cl)c2)c1N
Potency [2]: inactive
Potency [1]: inactive
Potency [3]: 26.8 µM (active)

Cc1c(-c2cccc3c(CCCOc4cccc5ccccc45)c(C(=O)O)n(Cc4cccnc4)c23)c(COc2ccc(N3CCN([S+](=O)([O-])N(C)C)CC3)cc2)nn1C
Potency [1]: inactive

C[C@@H](NC(=O)c1ncnc(N)c1Cl)c1ncc(C(=O)Nc2cc(C(F)(F)F)c(Cl)cn2)s1
Potency [2]: inactive
Potency [1]: inactive
Potency [3]: inactive

COc1ccc(-c2cc(=O)c3c(O)cc(O[C@@H]4O[C@H](CO[C@@H]5O[C@@H](C)[C@H](O)[C@@H](O)[C@@H]5O)[C@@H](O)[C@H](O)[C@@H]4O)cc3o2)cc1O
Potency [1]: inactive

O=C(O)C1=NC(C(=O)O)CC(C=CN2c3cc(O)c(OC4OC(CO)C(O)C(O)C4O)cc3CC2C(=O)O)=C1 (stereo unspecified)
Potency [1]: inactive

O=C1C(CCC(O)c2ccc(F)cc2)C(c2ccc(O)cc2)N1c1ccc(F)cc1 (stereo unspecified)
Potency [1]: inactive

CN1[C@H]2CC[C@H]1CC(OC(=O)c1c[nH]c3ccccc13)C2 (stereo partly specified)
Potency [2]: inactive
Potency [1]: inactive
Potency [3]: 12 µM (active)

CNC1CCC(N(Cc2cccc(-c3ccncc3)c2)C(=O)c2sc3ccccc3c2Cl)CC1 (stereo unspecified)
Potency [1]: inactive

CCCCCCCCCCCCCC(=O)N[C@H](CO)[C@H](O)c1ccc([N+](=O)[O-])cc1
Potency [1]: inactive

CNC1[C@H](O)C(O[C@@H]2C(O)C(O[C@H]3O[C@H]([C@@H](C)NC)CC[C@H]3N)[C@@H](N)C[C@H]2N)OC[C@]1(C)O (stereo partly specified)
Potency [1]: inactive

CC1CCN(c2cc(N3CCN(C)CC3)ccc2NC(=O)c2cc(C#N)c[nH]2)CC1
Potency [2]: inactive
Potency [1]: inactive
Potency [3]: 1.2 µM (active)

C[C@@H](O[C@H]1OCCN(Cc2n[nH]c(=O)[nH]2)[C@@H]1c1ccc(F)cc1)c1cc(C(F)(F)F)cc(C(F)(F)F)c1
Potency [1]: inactive

CC(C)c1onc(-c2c(Cl)cccc2Cl)c1COc1ccc(C=Cc2cccc(C(=O)O)c2)c(Cl)c1
Potency [1]: inactive

C[C@@H]1CC=CC=CC=CC=C[C@@H](O[C@@H]2O[C@H](C)[C@@H](O)[C@H](N)[C@H]2O)C[C@@H]2O[C@](O)(C[C@@H](O)C[C@@H]3O[C@@H]3C=CC(=O)O1)C[C@H](O)[C@@H]2C(=O)O
Potency [1]: inactive

CN(C)c1nc(Cc2ccc(NC(=O)c3ccc(C(F)(F)F)cc3)cc2)nc(N(C)C)c1CC(=O)O
Potency [2]: inactive
Potency [1]: inactive
Potency [3]: inactive

CCN1CCN(c2ccc(Nc3cc(N(C)C(=O)Nc4c(Cl)c(OC)cc(OC)c4Cl)ncn3)cc2)CC1
Potency [1]: inactive

CCC(=C(CC)c1ccc(O)cc1)c1ccc(O)cc1
Potency [1]: inactive

O=c1[nH]c(=O)n([C@H]2C[C@@H](O)[C@@H](CO)O2)cc1I
Potency [1]: inactive

C[C@@H]1CCO[C@H]2Cn3cc(C(=O)NCc4ccc(F)cc4F)c(=O)c(O)c3C(=O)N12
Potency [2]: inactive
Potency [1]: inactive
Potency [3]: inactive

CCNC(=O)Nc1ccc(Oc2ncnc(N)c2C=NOC)cc1Cl
Potency [2]: inactive
Potency [1]: inactive
Potency [3]: inactive

CC[C@H](NC(=O)[C@H](C)NC)C(=O)N1C[C@@H](O)C[C@H]1Cc1c(-c2[nH]c3cc(F)ccc3c2C[C@H]2C[C@H](O)CN2C(=O)[C@H](CC)NC(=O)[C@H](C)NC)[nH]c2cc(F)ccc12
Potency [1]: inactive

COc1cc(C=CC(=O)O)ccc1O
Potency [1]: inactive

COc1ccc(-c2cc3nccn3c(Nc3ncccc3C(N)=O)n2)cc1OC
Potency [1]: inactive

COc1ccc(C=CC(=O)Nc2ccccc2C(=O)O)cc1OC
Potency [2]: inactive
Potency [3]: inactive

CC(C)C[C@H](NC(=O)c1cc2ccccc2s1)C(=O)N1CCN(C(=O)[C@H](CO)NS(=O)(=O)c2ccc(Cl)cc2Cl)CC1
Potency [4]: 44.7 µM (active)
Potency [5]: 15.8 µM (active)
Potency [1]: 23.7 µM (active)

Cc1cccc2c1CC[C@H](CN1CCC(c3c(Cl)cccc3Cl)CC1)C[C@@H]2O
Potency [2]: inactive
Potency [1]: inactive
Potency [3]: 2.13 µM (active)

CC1(C)OC2CC3C4CC(F)C5=CC(=O)C=CC5(C)C4C(O)CC3(C)[C@]2(C(=O)CO)O1 (stereo partly specified)
Potency [1]: inactive
